# Assay outcomes from PubChem BioAssay.
# Shown is part of a subset that was picked to be rich in hits.
# AMPAR-TARP mod – modulators of AMPA receptor GluA2-stargazin complexes; O88602+P19491; HEK293 GluA2+stargazin, membrane potential dye (FDSS), glutamate EC50; hits were called plate by plate, in both directions; calls only at 30 µM; 40,000 compounds, 3.5% hits; AID 1259245;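 active = any of four per-well response measures lying three or more SD from its plate-wide compound average, in either direction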
# GIRK2 act – GIRK2 channel activators by thallium flux; P48051; HEK293 GIRK2/NPY4 cells, thallium flux fluorescence; AID 1259324; 34,000 tested, under 10 active; activation (% efficacy), % for hits at 37.5 µM;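 active = primary screen hit, no activity in plain HEK293 cells, and in GIRK2-only cells above 5% efficacy rising with concentration; inactive = the rest, including fluorescent compounds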;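 note: efficacy is normalized control-subtracted fluorescence 15 s after thallium addition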
# Target sequence (P48051 whole entry, looked up): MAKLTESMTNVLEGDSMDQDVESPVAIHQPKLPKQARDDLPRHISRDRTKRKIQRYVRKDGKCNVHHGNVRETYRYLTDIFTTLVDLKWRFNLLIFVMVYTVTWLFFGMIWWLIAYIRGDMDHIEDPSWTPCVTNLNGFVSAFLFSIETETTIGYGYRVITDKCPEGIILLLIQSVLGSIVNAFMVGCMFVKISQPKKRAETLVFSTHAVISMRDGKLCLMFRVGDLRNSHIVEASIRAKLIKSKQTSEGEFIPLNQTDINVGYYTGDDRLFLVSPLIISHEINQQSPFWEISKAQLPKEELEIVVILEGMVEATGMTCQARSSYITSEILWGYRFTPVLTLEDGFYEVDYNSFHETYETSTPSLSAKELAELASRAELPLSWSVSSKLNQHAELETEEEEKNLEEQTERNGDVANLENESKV
# Starred values were filed as active, the others as inactive; i = inactive; nt = no result shown; + = active, no number.
SMILES,AMPAR-TARP mod,GIRK2 act
CCCS(=O)(=O)N1CCCc2cc(NS(=O)(=O)c3cc(C)ccc3OC)ccc21,+,nt
N#CCCOCc1nc2ccccc2n1CCC#N,i,i
COc1ccc(Cl)cc1C(=O)NCCS(=O)(=O)N1CCc2ccccc2C1,i,nt
O=C(Nc1ccc(Cl)cc1)N(CCCO)CC(O)Cn1c2ccccc2c2ccccc21 (stereo not drawn),+,i
O=C(NCC1CCN(C(=O)c2ccccc2F)CC1)c1ccc2nsnc2c1,i,i
CC(=O)Nc1ccc(NC(=O)c2ccc(=O)n(Cc3ccccc3Cl)c2)cc1,i,i
NC(=O)CSc1nc(-c2ccccc2)c(NC(=O)CCc2ccccc2)s1,+,i
N#Cc1ccc(C(=O)N(Cc2ccncc2)c2nc3c(F)cccc3s2)cc1,+,i
CCOc1ccc2ccccc2c1C(=O)NCC(O)c1ccc(C(F)(F)F)cc1 (stereo not drawn),nt,i
Cc1ccc(NC(=O)c2ccc(=O)n(Cc3cccc([N+](=O)[O-])c3)c2)cc1C,i,i
CN(C1CCCC1)S(=O)(=O)c1ccc(C(=O)Nc2sc3c(c2C(N)=O)CCCC3)cc1,i,nt
COc1ccc(-c2nnc(NC(C)=O)o2)cc1OC,+,i
CCOc1ccc(-n2nnnc2SC(C)C(=O)Nc2cccc(C(C)=O)c2)cc1 (stereo not drawn),+,nt
COC(=O)c1ccc(C(=O)NCC(c2ccccc2Cl)N(C)C)cc1 (stereo not drawn),i,i
O=C(Nc1ccc2c(c1)CN(C(=O)c1cccs1)CC2)c1cnccn1,+,i
CCOC(=O)c1ccc(NC(=O)c2ccn(C)n2)cc1,i,i
CCOc1ccc(-c2ccc(OCCNS(=O)(=O)c3ccccc3)nn2)cc1,i,i
O=C(NCCc1c[nH]c2ccccc12)C1CN(c2nc3c(F)cccc3s2)C1,i,i
Cc1ccc(CNC(=O)CSc2nc(=O)n(CCCO)c3c2CCC3)cc1,i,i
O=C(NCCOc1ccc2nnc(-c3ccccc3Cl)n2n1)c1cccs1,i,i
Cc1cccc(-n2ncc3c(=O)[nH]c(-n4nc(C)cc4NC(=O)C4CC4)nc32)c1,i,i
CC(Oc1ccccc1)C(=O)Nc1cccc(-c2cnc3n2CCC3)c1 (stereo not drawn),i,i
CCCCS(=O)(=O)N1CCN(c2ccc(-n3nc(C)c(C)c3C)nn2)CC1,i,i
Cc1onc(-c2ccccc2Cl)c1C(=O)N1CCN(Cc2nnnn2-c2ccc(F)c(F)c2)CC1,+,i
COc1ccc(NC(=O)CSC2=NC(C)(C)N=C2c2ccccc2)cc1OC,i,i
SMILES,AMPAR-TARP mod,GIRK2 act
O=S(=O)(NCC(O)c1ccc(C(F)(F)F)cc1)c1ccc(Br)s1 (stereo not drawn),+,nt
Cc1cc(C)n(-c2ccc(N3CCC(C(=O)Nc4nc5ccc(Cl)cc5s4)CC3)nn2)n1,i,i
COc1cc(NS(=O)(=O)c2ccc(F)cc2)ccc1N1CCCCC1=O,i,i
COc1cc(C(C)=O)ccc1OCC(O)CN1CCOCC1 (stereo not drawn),i,nt
O=C(O)CCN1CCN(Cc2ccccc2)CC1,i,i
O=C(NCC(O)(c1cccs1)C1CC1)C1(c2ccc(Cl)cc2)CCCC1 (stereo not drawn),i,i
COc1ccc(S(=O)(=O)NCC2CCN(Cc3cccs3)CC2)c(C)c1,nt,i
CCc1cc(CC)n(-c2nc3c(c(=O)n(Cc4ccccc4)c(=O)n3C)n2CCOC)n1,+,nt
Cc1[nH]c(=O)[nH]c(=O)c1Cc1nnc(SCc2cn3ccccc3n2)o1,i,i
COc1ccc(S(=O)(=O)Nc2nc(C(=O)Nc3ccc(C(C)C)cc3)cs2)cc1,+,i
CS(=O)(=O)c1ccc2nc(NC(=O)c3ccc(=O)n(Cc4c(F)cccc4Cl)c3)sc2c1,i,i
COc1ccc(C(=O)Nc2nnc(-c3ccc(OC)c(OC)c3)o2)cc1OC,+,i
Cc1cc(=O)[nH]c(SCC(=O)N2CCN(C(c3ccccc3)c3ccccc3)CC2)n1,i,nt
Cc1cc(N(C)C)nc(Nc2ccc(NC(=O)c3ccc4c(c3)OCO4)cc2)n1,+,nt
Cc1onc(-c2ccccc2Cl)c1C(=O)Nc1ccc(CC(N)=O)cc1,i,i
O=C(O)CCN1CCN(Cc2ccc(Cl)cc2)CC1,+,i
NC(=O)C1CCN(C(=O)Cc2cc(-c3cc4ccccc4o3)on2)CC1,+,i
Cc1c(C)n2c3c(=O)n(CC(=O)OCc4ccccc4)c(=O)n(C)c3nc2n1C(C)C,i,i
COCc1cnc2c(c1SCC(=O)Nc1ccc(OC(F)(F)F)cc1)c(=O)n(C)c(=O)n2C,i,nt
CC(c1ccccc1)n1c(N2CCCC2)nc2c1c(=O)n(C)c(=O)n2C (stereo not drawn),i,i
CC(C)(C)OC(=O)NCc1nnc(C(F)(F)F)n1-c1ccccc1,i,i
O=C(Nc1c2c(nn1-c1cccc(Cl)c1)CS(=O)C2)C1CCCCC1 (stereo not drawn),+,i
CCOCCn1c(N2CCN(CC)CC2)nc2c1c(=O)[nH]c(=O)n2C,i,nt
O=C(Nc1ccc(Cl)c(Cl)c1)N1CCC(N2CCCC2=O)CC1,i,i
COc1ccc(Cl)cc1C(=O)Nc1ccc(CC(=O)NCc2cccs2)cc1,i,i
SMILES,AMPAR-TARP mod,GIRK2 act
CCn1c(=O)c2c(nc3n(CCCOC)c(C)c(C)n23)n(C)c1=O,i,i
CCOc1ccccc1C(=O)NNC(=O)c1ccc(=O)n(Cc2ccccc2)c1,i,i
O=C(NCCCN1CCOCC1)c1ccc(N2CCCCS2(=O)=O)cc1,i,i
CC(C)Cn1c(=O)c2ccc(C(=O)NC(C)C)cc2n2c(SCC(=O)NC(C)C)nnc12,i,i
Cc1ccc2c(=O)c(-c3nc(-c4ccc(F)cc4)no3)cn(CC(=O)Nc3cc(F)ccc3C)c2n1,i,i
COc1ccc(NC(=O)Nc2c(C)nc3ccccn3c2=O)cc1,i,i
COCc1c(C(=O)NC2CCCC2)nnn1-c1ccc(C)cc1,+,i
O=C(CCCCn1c(=O)[nH]c2ccccc2c1=O)NCCc1ccccc1,i,i
CCCc1ccc(S(=O)(=O)NCC2CCN(C3CCCC3)CC2)cc1,+,nt
Cc1nc(N2CCCCC2)cc(N2CCN(C(=O)c3ncccn3)CC2)n1,i,i
CCC1(C)CC(CCN(Cc2ccccc2F)C(C)=O)(c2ccccc2)CCO1 (stereo not drawn),+,nt
COC(=O)Cn1c(=O)c2c(nc3n(-c4cc(OC)ccc4OC)c(-c4ccccc4)cn23)n(C)c1=O,i,i
Cc1[nH]c(=O)nc(SCC(=O)NCc2ccco2)c1C#N,i,i
O=C(CCc1ccccc1)NCC(O)(c1ccccc1)C(F)(F)F (stereo not drawn),i,i
COc1cccc(COc2coc(C(=O)Nc3ccc(C)c(F)c3)cc2=O)c1,i,i
